Source: PubChem BioAssay (NCATS)
Records with an inconclusive call do not appear. Calls of active or inactive are those of the source. Calls follow the shape of the dose curve; as a rule, active = well fitted inhibition curve with a large enough effect; inconclusive = small, poorly fitted or top-dose-only effect; inactive = no such curve, though single readings can be large or run the other way.

Target: Cytochrome P450 2D6 (Homo sapiens) (UniProt P10635)
Assay: qHTS Assay for Inhibitors and Substrates of Cytochrome P450 2D6 (AID 891); also: nearly all actives have a fitted effect of over 60% in size
Settings: recombinant CYP2D6, luciferin-ME EGE luminescence; series mostly up to 57.1 µM
In short: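 Luminescent read-out of luciferin formed by 5 nM human CYP2D6 demethylating 30 uM Luciferin-ME EGE (Km level) over 60 min at room temperature after NADPH regeneration addition. Data normalized to full inhibition by 1.43 uM quinidine.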
Potency is read from the fitted curve at half-maximal effect.

Sequence of Cytochrome P450 2D6 (Homo sapiens) (P10635 whole entry, looked up): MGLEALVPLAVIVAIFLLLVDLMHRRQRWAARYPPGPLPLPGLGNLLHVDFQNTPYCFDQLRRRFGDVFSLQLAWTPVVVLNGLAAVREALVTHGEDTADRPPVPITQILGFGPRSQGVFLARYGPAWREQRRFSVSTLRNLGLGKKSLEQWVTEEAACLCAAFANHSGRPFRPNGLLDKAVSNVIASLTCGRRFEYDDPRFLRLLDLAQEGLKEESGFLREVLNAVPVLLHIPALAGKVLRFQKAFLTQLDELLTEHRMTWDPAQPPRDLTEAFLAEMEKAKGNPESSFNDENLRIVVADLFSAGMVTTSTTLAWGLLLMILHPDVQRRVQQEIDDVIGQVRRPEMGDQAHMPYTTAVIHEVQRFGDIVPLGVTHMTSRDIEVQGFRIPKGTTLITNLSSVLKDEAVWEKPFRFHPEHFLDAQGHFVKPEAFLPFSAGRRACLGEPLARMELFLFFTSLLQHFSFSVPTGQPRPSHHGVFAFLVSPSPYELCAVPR

| SMILES | Potency |
| --- | --- |
| COc1ccc(-n2c(=O)c(-c3cccs3)nc3cnc(N(C)C)nc32)cc1 | inactive |
| CN1CCN(c2ncnc3ccc(-c4ccc5c(c4)OCO5)cc23)CC1 | 0.251 µM (active) |
| CNc1ccnc(-c2ccccc2OC)n1 | 5.01 µM (active) |
| CNc1nc(-c2ccccc2CN(C)C)nc2ccccc12 | 3.98 µM (active) |
| Cc1ccccc1-c1nccc(NCc2cccs2)n1 | 2.51 µM (active) |
